Source: PubChem BioAssay
Pf growth 48h: inhibits P. falciparum growth in the first generation, 48 h. Potency, µM (series often up to 28.7 µM), for the others: at the highest dose activity change, negative = inhibition, most hits filed as inhibitors. P. falciparum luciferase growth in erythrocytes, 48 h. 5.9% of 310,000 active; note: potency is the fitted concentration of half-maximal effect; % is set by controls: 0 for no effect and ±100 for the full control effect
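Read-out is firefly luciferase luminescence from an integrated reporter in P. falciparum, so falling signal marks reduced parasite growth. Infected erythrocytes were at 2% hematocrit and 0.1% parasitemia (final) in Albumax-supplemented RPMI 1640.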
Shiga toxin inh: Shiga toxin inhibition; Vero cells, Shiga toxin protein synthesis inhibition reporter; inhibition, % at 38.7 µM; 9.2% of 290,000 active; AID 2315; in the data active = inhibition mostly above about 28%, no sharp cut-off; inactive = mostly below about 43%; note: 0% is about no effect
SARS PLpro yeast: blocks SARS-CoV papain-like protease in a yeast assay; S. cerevisiae expressing SARS-CoV PLpro, growth rescue; Potency, µM (doses to about 32.9 µM), without a hit: at the highest dose activity, positive = growth rescue, usual class: activators; 0.19% of 330,000 active; AID 485353; calls by dose curve; note: potency is the fitted concentration of half-maximal effect; 0% is about no effect; nearly all actives have a fitted effect of over 55% in size
AMA1-RON2 inh: disrupts binding of P. falciparum AMA1 to RON2. Potency, µM (titrated, usually from 58.2 µM), inactives show at the top dose activity change, negative = inhibition, most hits filed as inhibitors. AID 720542. 0.2% of 360,000 active. AlphaScreen AMA1-biotinylated RON2 peptide binding;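 note: potency is the fitted concentration of half-maximal effect; 0% = vehicle wells and -100% = peptide control; nearly all actives have a fitted effect of over 45% in size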
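AMA1 (3D7) with his tag at 25 nM final met compounds first, then biotinylated RON2 peptide at 25 nM; detection used donor plus acceptor beads, 10 µg/mL apiece, read by AlphaScreen after 30 min at room temperature.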
Cycloheximide cs: counter-screen hit for Shiga toxin inhibitors, cycloheximide. cell reporter, cycloheximide protein synthesis inhibition counterscreen. max response, %. 12% of 300,000 active. AID 2314; in the data active = max response mostly above about 13%, no sharp cut-off; inactive = mostly below about 14%; note: read at 38.3 µM for the half of the compounds with a filed dose; 0% is about no effect
Pf growth 96h: P. falciparum growth inhibition at 96 hours; P. falciparum luciferase reporter growth, 96 h; Potency, µM (titrated, usually from 28.7 µM), inactives show top-dose activity change, negative = inhibition, most hits filed as inhibitors; 6.9% of 320,000 active; AID 504834; note: potency is the fitted concentration of half-maximal effect; % is set by controls: 0 for no effect and ±100 for the full control effect
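Luminescence readout: decreased luciferase signal marks inhibited growth of reporter-expressing P. falciparum in infected red cells (2% hematocrit, 0.05% parasitemia final), exposed to compound two generations (96 h, 37 C, 5% CO2).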
* hit, by the source's call; i = inactive; ? = inconclusive; nt = no result shown; [ ] = another dose, or the depositor's remark. The list is not random: actives were taken first. Their share in the collection is about 19%. Unless noted, calls come from the whole dose curve; as a rule, active = well fitted curve in the direction sought with a large enough effect; inconclusive = small, poorly fitted or top-dose-only effect, or another doubt; inactive = no such curve, though single readings can be large; an effect the other way counts as inactive or inconclusive.

SMILES	Pf growth 48h	Shiga toxin inh	SARS PLpro yeast	AMA1-RON2 inh	Cycloheximide cs	Pf growth 96h
CCOc1cc(C(=S)N2CCN(C)CC2)ccc1OCC(=O)N1CCOCC1	3%	-3	-7%	7%	1	?
FC(F)(F)c1ccc(-c2noc(CN3CCCN(C4CCCCC4)CC3)n2)cc1	?	-15	-1%	7%	-1	9.3µM*
Cc1nc2ccccc2c(=O)[nH]1	nt	-4	-3%	25%	-9	nt
Cc1cccc(N2C(=O)CC(N3CCN(c4ccccn4)CC3)C2=O)c1 (stereo not drawn)	-4%	16	-5%	-2%	-2	29%
Cn1c(=O)c(-c2ccccc2)c(O)c2ccccc21	21%	-2	2%	-9%	6	-4%
Cc1cccc(C)c1OCc1cc(C(=O)NCC2COCCO2)no1 (stereo not drawn)	18%	-23	3%	-4%	14	-5%
COc1ccc(-c2nc(CC(=O)O)cs2)cc1OC	17%	-12	-6%	nt	-1	nt
O=C(c1ccccc1)c1ccc2cc(O)ccc2c1	30%	72*	-7%	-5%	35*	42%
CC(=O)N1CCOc2ccc(S(=O)(=O)N3CCC(C(=O)Nc4ccc(C)cc4)CC3)cc21	?	7	-3%	-4%	0	0%
CCCCOC(=O)c1cc(=O)[nH]c(=O)[nH]1	1%	-6	4%	17%	-3	?
CCc1ccc(-c2nnn(CCC#N)n2)cc1	36%	40*	-1%	1%	29*	-14%
Nc1ccc(-c2cn3cccnc3n2)cc1	73%	76	0%	-2%	17*	62%
Cc1cc(C)n2nc(SCCOc3ccccc3)nc2n1	89%	75	1%	-26%	11*	3%
COc1ccccc1CNC(=O)COC(=O)CCN1C(=O)C2CC=CCC2C1=O (stereo not drawn)	nt	nt	nt	5%	nt	nt
CN(CC1CCOCC1)C(=O)CC1C(=O)NCCN1C/C=C/c1ccccc1 (stereo not drawn)	6%	-6	1%	1%	1	4.7µM*
O=C(NN=Cc1ccccc1OC(F)F)c1ccc(NS(=O)(=O)c2cccs2)cc1	nt	nt	?	70%	nt	nt
COc1cccc(-n2c(SC)nnc2-c2c[nH]c3ccccc23)c1	nt	-5	-2%	14%	-3	4.7µM*
CCN1CCN(C(=S)NC(=O)c2cccs2)CC1	?	-14	1%	63%	-2	-24%
COc1ccccc1C(=O)NCc1ccc(-c2nc3ccccc3s2)cc1	167%	58*	17%	4%	41*	-27%
O=C(/C=C/c1ccc2ccccc2n1)N1CCN(c2ccccc2)CC1	0%	13	-6%	-15%	-2	-4%
COc1ccc(OC)c(-c2nnc(-c3ccc(C)o3)o2)c1	10µM*	75	-5%	-2%	36*	183%
CCOc1ccc(CCNC(=O)C2CCCN(c3nn4c(=O)cc(C)nc4s3)C2)cc1OCC (stereo not drawn)	?	-13	-4%	4%	-2	0.15µM*
CC(=O)c1cc2c(cc1NC(=O)CCn1cccc1)OCO2	-18%	18	-8%	-3%	-1	?
Cc1nn(-c2ccccc2)c2sc(C(=O)N3CCCCC3)cc12	46%	114*	nt	-4%	48*	2%
CCOC(=O)C1(Cc2ccccc2)CCCN(C(=O)COc2ccccc2OC)C1 (stereo not drawn)	nt	nt	nt	-9%	nt	nt
SMILES	Pf growth 48h	Shiga toxin inh	SARS PLpro yeast	AMA1-RON2 inh	Cycloheximide cs	Pf growth 96h
CC1CN(C(=O)CSc2nnc(-c3ccncc3)n2-c2ccccc2)CC(C)O1 (stereo not drawn)	24%	2	7%	0%	-3	10µM*
COc1ccc(NC(=O)/C=C/c2cc(OC)c(OC)c(OC)c2)cn1	3%	14	0%	2%	8	18%
Brc1ccc2nc(N3CCN(c4ccccc4)CC3)sc2c1	230%	156*	-2%	-20%	47*	260%
Oc1ccc(CNc2ccc(C(F)(F)F)cc2Cl)c2cccnc12	1.7µM*	nt	-2%	nt	nt	3.3µM*
CCN(CC(=O)Nc1cc(Cl)ccc1C)CC(=O)NC1CC1	nt	nt	nt	-6%	nt	nt
Cc1cc2nc(-c3ccc(SCc4ccc(C(=O)O)cc4)nc3)[nH]c2cc1C	?	45*	-1%	17%	37*	2%
CC(C)(O)C#CC#CCN1CCOCC1	7%	-5	0%	-1%	1	10µM*
CCOC(=O)C1=CCN(S(C)(=O)=O)C1c1ccc(C)cc1 (stereo not drawn)	nt	nt	nt	-3%	nt	nt
COCCn1c(C)cc(C(=O)CSc2nc(C)cc(C)c2C#N)c1C	?	-23	-1%	-7%	-6	nt
CSC1=NCCN1C(=O)Cc1ccc(F)cc1	nt	-45	1%	12%	-6	9.3µM*
COc1cc2cc(CN(CCCN3CCOCC3)C(=O)Nc3ccc(F)cc3)c(=O)[nH]c2cc1OC	13µM*	-21	0%	-4%	12	40%
Cc1[nH]nc(SCC(=O)N(C)c2ccccc2)c1[N+](=O)[O-]	-13%	44	-1%	9%	8	-11%
Cc1cc(-c2cccc([N+](=O)[O-])c2)nc2ccc3ccccc3c12	64%	-22	6%	-1%	-3	135%
COc1ccc(-c2ccc(N(C)C)cc2)cc1C1C2C=CCCC2(C)C(=O)N1Cc1ccccc1 (stereo not drawn)	nt	25	nt	nt	21	nt
O=C(c1ccc2c(c1)N(Cc1ccccc1)CCS2)N1CCCCC1	?	16	-15%	?	6	0.74µM*
COc1ccc(C(=O)Nc2cc(OC)cc(OC)c2)cc1	90%	65*	-3%	-8%	40*	nt
COc1cc(NC(=O)C2CC(c3c(F)cccc3Cl)=NO2)c(OC)cc1Cl (stereo not drawn)	-29%	nt	-1%	-16%	-3	10µM*
CCOc1ccc(S(=O)(=O)N2CCCCC2)cc1NC(=O)CN1C(=O)NC(C)(c2ccc(C)cc2)C1=O (stereo not drawn)	13µM*	nt	-1%	60%	nt	7.4µM*
COCC1CCN(C(=O)CC2C(=O)NCCN2Cc2cccc(Oc3ccccc3)c2)CC1 (stereo not drawn)	15µM*	-7	-1%	2%	1	0%
Cc1cccc(/N=C/c2c(O)[nH]c3ccccc23)n1	116%	92*	-4%	6%	46*	?
CCN(CC)CCCN(C(=O)c1ccc(Br)cc1)c1nc(-c2ccc(OC)cc2)cs1	?	-2	0%	-24%	-8	-28%
CCOc1ccc(NC(=O)C2CCCN(S(=O)(=O)c3c(C)noc3C)C2)cc1 (stereo not drawn)	7%	-14	8%	-6%	-5	-28%
O=C(NC1CCCC1)c1ccc(Cl)c(S(=O)(=O)N2CCOCC2)c1	4.7µM*	-4	5%	9%	-4	9%
Cc1csc(Nc2ccc(C(=O)O)cc2)n1	37%	11*	0%	0%	15	45%
